Source: PubChem BioAssay (several laboratories)
KLK7 zymogen act: proKLK7 zymogen activators, primary screen, biochemical, fluorescence intensity. purified proKLK7, EDANS-DABCYL substrate fluorescence; 100% is mature enzyme control, 0% vehicle. activation, % at 7 µM. 370,000 compounds, 0.9% hits;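 active = activation above the mean of all tested compounds plus 3 SD, computed per campaign excluding outliers beyond control limits, cut at about 13% in these data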
ADAM17 inh: ADAM17 inhibitors, primary screen, biochemical, QFRET; recombinant ADAM17, EDANS/DABCYL FRET peptide cleavage; inhibition, % at 6.95 µM; 370,000 compounds, 0.83% hits; AID 720648, 2013;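 active = inhibition above the mean of compounds lying between control limits plus 3 SD, set per campaign, cut at about 8.5% in these data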;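 note: 0% = DMSO-only wells as the low control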
V-ATPase pH: regulators of yeast V-ATPase proton pumping, primary screen, pHLuorin cytosolic pH fluorescence. S. cerevisiae. response, % at 10 µM. 350,000 compounds, 0.37% hits. AID 504577, 2011; in the data active = response mostly above about 7.3%, no sharp cut-off; inactive = mostly below about 5.4%; note: actives read high
ADAM10 inh: human ADAM10 inhibitors, primary screen, biochemical, QFRET, HTS. recombinant ADAM10, EDANS/DABCYL FRET peptide cleavage, 3 h. inhibition, % at 7 µM. 370,000 compounds, 0.62% hits. AID 720582, 2013;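 active = inhibition above a per-campaign cutoff equal to the mean of compounds falling between control-based bounds plus 3 SD, cut at about 20% in these data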;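 note: 0% = DMSO wells while the 100% control is not disclosed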
Target sequence (O14672 214-748 limits assumed): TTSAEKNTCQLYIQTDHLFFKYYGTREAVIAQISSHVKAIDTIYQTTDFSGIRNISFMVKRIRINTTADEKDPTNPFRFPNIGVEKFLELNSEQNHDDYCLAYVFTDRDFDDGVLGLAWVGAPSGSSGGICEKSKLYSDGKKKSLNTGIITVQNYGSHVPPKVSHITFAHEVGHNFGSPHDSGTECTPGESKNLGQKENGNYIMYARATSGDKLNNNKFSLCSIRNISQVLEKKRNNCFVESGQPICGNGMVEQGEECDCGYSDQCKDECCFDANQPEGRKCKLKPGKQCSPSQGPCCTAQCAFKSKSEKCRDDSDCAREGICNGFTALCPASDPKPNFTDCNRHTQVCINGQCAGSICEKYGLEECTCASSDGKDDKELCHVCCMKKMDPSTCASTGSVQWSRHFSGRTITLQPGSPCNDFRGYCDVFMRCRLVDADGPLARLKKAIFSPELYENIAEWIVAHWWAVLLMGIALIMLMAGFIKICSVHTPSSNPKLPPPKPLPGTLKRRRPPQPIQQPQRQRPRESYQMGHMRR
proKLK7 act conf: proKLK7 zymogen activators, confirmation, biochemical, fluorescence intensity, triplicate; activation, % at 7 µM; shares compounds with KLK7 zymogen act; purified proKLK7, EDANS-DABCYL substrate fluorescence; scaled: vehicle 0, mature enzyme 100; AID 686949, 2013; 3,200 compounds, 68% hits;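 active = activation, as change over the incubation, above the mean of all tested compounds plus 3 SD, cut at about 13% in these data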
EDANS interfere: EDANS-DABCYL substrate optical interference, artefact control for kallikrein-7 zymogen activator project, biochemical, fluorescence intensity, high throughput. no enzyme, 4 h; solvent 0%, active enzyme control 100%. activation, % at 7 µM. shares compounds with KLK7 zymogen act. 3,200 compounds, 80% hits;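 active = activation above the all-compound mean plus 3 SD, ignoring values outside control-based bounds, cut at about 4.8% in these data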;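 note: value is the 4 h activation minus the activation read at time zero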
K7 EDANS ctr: counter-screen for kallikrein-7 activators: EDANS-DABCYL interference, dose response; shares compounds with KLK7 zymogen act; AID 720493; EDANS-DABCYL peptide fluorescence interference, no enzyme; 250 compounds, 20% hits; EC50, µM;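 active = compounds that raise the fluorescence signal in this interference counterscreen, with EC50 at or below 10 µM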;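 note: intact quenched peptide substrate alone read at 355 nm excitation and 520 nm emission; signal is fluorescence gain from T0 to T4 after four hours at room temperature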
* hit, by the source's call; i = inactive; / = no result shown. This is a sample that favours compounds with a hit; in the whole collection about 2.3% have one here.

SMILES	KLK7 zymogen act	ADAM17 inh	V-ATPase pH	ADAM10 inh	proKLK7 act conf	EDANS interfere	others
CCNC(=O)OC[C@H]1O[C@H](C#Cc2ccc(C(C)(C)C)cc2)C=C[C@H]1OC(C)=O	0	-2	/	2	/	/
O=C(CN1CCCC1)NC1C2CC3CC(C2)CC1C3 (stereo unspecified)	0	0	6	5	/	/
COC(=O)C1=C(C)N(Cc2cccc(C(F)(F)F)c2)C(=NCc2cc(OC)c(OC)c(OC)c2)NC1c1cccc(F)c1 (stereo unspecified)	0	-1	/	1	/	/
O=c1c2cc(N3CCOCC3)ccc2[nH]c(=S)n1Cc1ccco1	28*	-27	0	-85	17*	17*
Nc1cccc2c1C(=O)N(C(=O)c1ccco1)C2=O	32*	-22	-3	-102	154*	178*
Cc1nnsc1-c1nc2ccccc2[nH]1	32*	-247	1	i	31*	45*
CCc1cc2c(=O)c(-c3nc4ccccc4n3C)coc2c(CN2CCCCC2C)c1O (stereo unspecified)	16*	-49	3	-127	8	15*
COc1ccccc1NC(=O)CSc1nc2c(sc3ccccc32)c(=O)n1CCN(C)C	16*	-226	1	i	1	-2
OC(c1ccccc1)(c1nc(-c2ccc3ccccc3c2)cs1)C(F)(F)F (stereo unspecified)	0	8	/	7	/	/
O=C(c1ccco1)N1C(=O)c2cccc3cccc1c23	35*	-19	-1	-48	87*	90*
Cn1cccc1/C=C1\SC(=S)N(NC(=O)c2ccccc2)C1=O	1	5	0	7	/	/
O=c1c2cc(N3CCOCC3)ccc2[nH]c(=S)n1CCCN1CCCC1	114*	-40	-4	-145	25*	27*
Cc1[nH]c2ccccc2c1CC(=O)Nc1ccc(Nc2cccnc2)c(-c2ccc(C(C)(C)C)cc2)c1	0	4	/	2	/	/
COc1ccc(COC(=O)Oc2ccc(CNC(C)=O)cc2OC)c([N+](=O)[O-])c1	0	-1	-2	1	/	/
CC(=O)c1ccc(NS(=O)(=O)c2ccccc2)cc1	-1	-2	2	-15	/	/
COCCn1c(SCC(=O)Nc2ccccc2OC)nc2ccccc2c1=O	0	-3	-2	1	/	/
Cc1c(CC(=O)NCCC(C)C)c(=O)oc2cc3c(cc12)CCC(C)(C)O3	-4	-72	3	-185	/	/
Cc1ccc(/C=C2\Oc3c(ccc(O)c3CN3CCN(C)CC3)C2=O)cc1	58*	-64	1	-157	31*	25*
O=C(c1ccc(Cn2c(=S)[nH]c3ccc(N4CCOCC4)cc3c2=O)cc1)N1CCC(N2CCCCC2)CC1	28*	-25	-1	-70	-34	-41
CCN1CCCC1CN=Cc1c(O)n(-c2ccccc2)c(=O)c2ccccc12 (stereo unspecified)	16*	-69	2	-279	16*	18*
COc1cc2c(cc1OC)-c1cc(OCCN3CCOCC3)nc(=O)n1CC2	77*	i	7	i	69*	64*
CCOc1cc(/C=N/O)cc(Br)c1OCC	0	0	0	3	/	/
Cc1ccc2nc(N3CCN(c4cccc(C)c4C)CC3)c3nnnn3c2c1	-1	-8	1	-5	/	/
COCCn1c(C)cc(/C=C(\C#N)C(=O)OCC(=O)Nc2ccc(S(N)(=O)=O)cc2)c1C	14*	-2	-2	-19	1	0
CS(=O)(=O)c1ccc(-c2csc(C(O)(c3ccccc3)C(F)(F)F)n2)cc1 (stereo unspecified)	-1	5	/	10	/	/
SMILES	KLK7 zymogen act	ADAM17 inh	V-ATPase pH	ADAM10 inh	proKLK7 act conf	EDANS interfere	others
O=c1c2cc(N3CCOCC3)ccc2[nH]c(=S)n1CCCN1CCCCC1	121*	-37	-3	-129	29*	24*	K7 EDANS ctr=>69
Nc1cccc2c1C(=O)N(C(=O)/C=C/c1ccc(F)cc1)C2=O	3	-14	-10	-36	/	/
Cc1noc(C)c1S(=O)(=O)N(C)C[C@@H]1OCc2cnnn2CCCC(=O)N([C@@H](C)CO)C[C@@H]1C	0	-3	/	1	/	/
Cc1ccccc1S(=O)(=O)Cc1ccc(C(=O)N2CC(C)CC(C)C2)o1 (stereo unspecified)	1	3	0	-4	/	/
COc1ccccc1-c1nc2n(n1)C(c1ccccc1Cl)C(C(N)=O)=C(C)N2 (stereo unspecified)	0	-8	1	-32	/	/
CN1c2ccccc2Oc2nnc(N3CCN(Cc4ccccc4)CC3)cc21	5	-455	-1	i	/	/
CCN1CCN(Cc2c(O)ccc3c2O/C(=C\c2ccccc2)C3=O)CC1	42*	-46	/	-101	25*	39*
COCCNC(=O)Cc1c(C)c2cc3c(cc2oc1=O)OC(C)(C)CC3	13*	i	-2	i	15*	10.0*	K7 EDANS ctr=>70
COC(=O)C1CCN(Cc2c(C(=O)N3C[C@@H](C)O[C@@H](C)C3)nc3ccc(Cl)cn23)CC1	0	0	0	-6	/	/
CCc1cc2c(=O)c(-c3nc4ccccc4n3C)coc2c(CN2CCCCC2)c1O	13*	-68	-1	-174	7	8.8*
COC(=O)c1cc2c(c3c4cc(OC)ccc4n(C(=O)c4ccccc4)c13)C(=O)N(Cc1ccco1)C2	0	-2	/	-4	/	/
CCN1CCN(Cc2c(O)ccc3c2O/C(=C\C=C\c2ccccc2)C3=O)CC1	5	-17	6	-55	/	/
CCCC1CCC2(CCCN2CCOC(=O)Nc2ccccc2C)CC1 (stereo unspecified)	/	-5	/	-4	/	/
CCc1ccc(/C=C2\Oc3c(ccc(O)c3CN3CCN(C)CC3)C2=O)cc1	58*	-45	4	-90	17*	37*
COC(=O)C1=C(C)N(Cc2ccc(C(F)(F)F)cc2)C(=NCc2ccc3c(c2)OCO3)NC1c1ccccc1C(F)(F)F (stereo unspecified)	0	0	/	4	/	/
O=C(c1cccs1)N1C(=O)c2cccc3cccc1c23	32*	-23	0	-39	-1	-12
CS(=O)(=O)N(CC(=O)Nc1cccc([N+](=O)[O-])c1)c1ccccc1	0	0	-1	1	/	/
Cc1nnc(SCC(=O)Nc2cccc(S(N)(=O)=O)c2)n1-c1ccccc1	0	-8	-5	-7	/	/
CCN1CCN(Cc2c(O)ccc3c2O/C(=C\c2ccc(C)cc2)C3=O)CC1	44*	-56	1	-165	18*	7.1*	K7 EDANS ctr=>70
